Reference: PubChem BioAssay AID1159580 (chemical genetic matrix, 2015)
The whole screen tested about 5,500 compounds, of which about 2,000 (36%) were called active. About 18% were inconclusive and are not listed. Rule as the data show it: active = normalized growth mostly below about 0.91 (no sharp cut-off); inconclusive = no clear call, values can overlap the other calls; inactive = mostly above about 0.92. Some of the results follow.

Assay: chemical genetic growth profiling, strain panel (AID 1159580);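 also: tested at 20 µM; growth read once vehicle control cultures reached saturation at 30 °C; 1 = growth at the plate median or of vehicle wells; lower values mean less growth of the strain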
Settings: growth OD

Measured: normalized growth

c1ccc2c(c1)[nH]c1cnccc12
inactive: S. cerevisiae deletion strains, locus YJR066W, strain TOR1, active compounds read low 0.956 | S. cerevisiae deletion strains, locus YKL009W, strain mrt4, active compounds read low 1.01 | S. cerevisiae deletion strains, locus YKL068W, active compounds read low 0.975 | S. cerevisiae deletion strains, locus YKL085W, strain MDH1 (second series), active compounds read low 0.98 | S. cerevisiae deletion strains, locus YKL085W, strain MDH1, active compounds read low 0.98 | S. cerevisiae deletion strains, locus YKL160W, strain elf1, active compounds read low 1.01 | S. cerevisiae deletion strains, locus YKL190W, strain CNB1, active compounds read low 0.993 | S. cerevisiae deletion strains, locus YKR001C, strain vps1, active compounds read low 0.962 | S. cerevisiae deletion strains, locus YKR026C, strain gcn3, active compounds read low 0.986 | S. cerevisiae deletion strains, locus YKR091W, strain srl3, active compounds read low 1 | S. cerevisiae deletion strains, locus YLL001W, strain dnm1, active compounds read low 1 | S. cerevisiae deletion strains, locus YLL026W, active compounds read low 0.996 | S. cerevisiae deletion strains, locus YLL041C, strain sdh2, active compounds read low 1 | S. cerevisiae deletion strains, locus YLR027C, strain aat2, active compounds read low 1.01 | S. cerevisiae deletion strains, locus YLR039C, strain RIC1, active compounds read low 0.893 | S. cerevisiae deletion strains, locus YLR058C, strain SHM2, active compounds read low 1.01 | S. cerevisiae deletion strains, locus YLR102C, strain apc9, active compounds read low 0.972 | S. cerevisiae deletion strains, locus YLR113W, strain HOG1, active compounds read low 1.03 | S. cerevisiae deletion strains, locus YLR221C, strain rsa3, active compounds read low 1 | S. cerevisiae deletion strains, locus YLR258W, strain gsy2, active compounds read low 0.998 | S. cerevisiae deletion strains, locus YLR262C, strain YPT6 (second series), active compounds read low 0.948 | S. cerevisiae deletion strains, locus YLR262C, strain YPT6, active compounds read low 0.947 | S. cerevisiae deletion strains, locus YLR268W, strain sec22, active compounds read low 0.952 | S. cerevisiae deletion strains, locus YLR320W, strain mms22, active compounds read low 0.994 | S. cerevisiae deletion strains, locus YLR330W, strain CHS5, active compounds read low 0.976 | S. cerevisiae deletion strains, locus YLR342W, strain FKS1 (second series), active compounds read low 1.02 | S. cerevisiae deletion strains, locus YLR342W, strain FKS1, active compounds read low 1 | S. cerevisiae deletion strains, locus YLR357W, strain rsc2, active compounds read low 0.99 | S. cerevisiae deletion strains, locus YLR370C, strain arc18, active compounds read low 1 | S. cerevisiae deletion strains, locus YLR371W, strain rom2, active compounds read low 0.983 | S. cerevisiae deletion strains, locus YLR384C, strain iki3, active compounds read low 0.992 | S. cerevisiae deletion strains, locus YLR418C, strain cdc73, active compounds read low 1.02 | S. cerevisiae deletion strains, locus YML016C, strain PPZ1, active compounds read low 0.991 | S. cerevisiae deletion strains, locus YML032C, strain rad52, active compounds read low 1.02 | S. cerevisiae deletion strains, locus YML120C, strain ndi1, active compounds read low 1 | S. cerevisiae deletion strains, locus YML124C, strain tub3, active compounds read low 0.987 | S. cerevisiae deletion strains, locus YMR058W, strain fet3, active compounds read low 0.996 | S. cerevisiae deletion strains, locus YMR078C, strain ctf18, active compounds read low 0.956 | S. cerevisiae deletion strains, locus YMR125W, strain sto1, active compounds read low 0.996 | S. cerevisiae deletion strains, locus YMR129W, active compounds read low 1.01 | S. cerevisiae deletion strains, locus YMR205C, strain PFK2, active compounds read low 0.977 | S. cerevisiae deletion strains, locus YMR223W, strain ubp8, active compounds read low 1 | S. cerevisiae deletion strains, locus YMR231W, strain pep5, active compounds read low 0.994 | S. cerevisiae deletion strains, locus YMR263W, strain SAP30, active compounds read low 0.982 | S. cerevisiae deletion strains, locus YMR307W, strain GAS1, active compounds read low 1.23 | S. cerevisiae deletion strains, locus YNL067W, strain RPL9B, active compounds read low 0.986 | S. cerevisiae deletion strains, locus YNL071W, strain lat1, active compounds read low 1.01 | S. cerevisiae deletion strains, locus YNL153C, strain GIM3, active compounds read low 0.971 | S. cerevisiae deletion strains, locus YNL183C, strain NPR1, active compounds read low 0.965 | S. cerevisiae deletion strains, locus YNL209W, strain ssb2, active compounds read low 1.01 | S. cerevisiae deletion strains, locus YNL233W, strain BNI4, active compounds read low 0.984 | S. cerevisiae deletion strains, locus YNL248C, strain rpa49, active compounds read low 1.01 | S. cerevisiae deletion strains, locus YNL250W, strain rad50, active compounds read low 0.941 | S. cerevisiae deletion strains, locus YNL271C, strain bni1, active compounds read low 0.985 | S. cerevisiae deletion strains, locus YNL298W, strain CLA4, active compounds read low 0.984 | S. cerevisiae deletion strains, locus YNL307C, strain MCK1, active compounds read low 0.976 | S. cerevisiae deletion strains, locus YNL322C, strain KRE1 (second series), active compounds read low 1 | S. cerevisiae deletion strains, locus YNR049C, strain mso1, active compounds read low 1.01 | S. cerevisiae deletion strains, locus YNR052C, strain pop2, active compounds read low 0.997 | S. cerevisiae deletion strains, locus YOL012C, strain htz1 0.866 | S. cerevisiae deletion strains, locus YOL147C, strain pex11, active compounds read low 0.988 | S. cerevisiae deletion strains, locus YOR001W, strain rrp6, active compounds read low 0.996 | S. cerevisiae deletion strains, locus YOR061W, strain CKA2, active compounds read low 1.01 | S. cerevisiae deletion strains, locus YOR069W, strain VPS5, active compounds read low 0.998 | S. cerevisiae deletion strains, locus YOR070C, strain gyp1, active compounds read low 1.01 | S. cerevisiae deletion strains, locus YOR080W, strain dia2, active compounds read low 0.986 | S. cerevisiae deletion strains, locus YOR083W, strain WHI5, active compounds read low 1 | S. cerevisiae deletion strains, locus YOR106W, strain vam3, active compounds read low 1 | S. cerevisiae deletion strains, locus YOR136W, strain idh2, active compounds read low 0.974 | S. cerevisiae deletion strains, locus YOR144C, strain elg1, active compounds read low 0.99 | S. cerevisiae deletion strains, locus YOR184W, strain ser1, active compounds read low 0.995 | S. cerevisiae deletion strains, locus YOR231W, strain MKK1, active compounds read low 1.03 | S. cerevisiae deletion strains, locus YOR265W, strain rbl2, active compounds read low 0.994 | S. cerevisiae deletion strains, locus YOR270C, strain vph1, active compounds read low 1 | S. cerevisiae deletion strains, locus YOR290C, strain snf2, active compounds read low 1.03 | S. cerevisiae deletion strains, locus YOR316C, strain cot1, active compounds read low 0.988 | S. cerevisiae deletion strains, locus YPL051W, strain arl3, active compounds read low 1 | S. cerevisiae deletion strains, locus YPL055C, strain LGE1, active compounds read low 0.991 | S. cerevisiae deletion strains, locus YPL078C, strain atp4, active compounds read low 1 | S. cerevisiae deletion strains, locus YPL106C, strain sse1, active compounds read low 0.983 | S. cerevisiae deletion strains, locus YPL240C, strain hsp82, active compounds read low 1.02 | S. cerevisiae deletion strains, locus YPL241C, strain CIN2, active compounds read low 1.01 | S. cerevisiae deletion strains, locus YPL256C, strain CLN2, active compounds read low 1.02 | S. cerevisiae deletion strains, locus YPR119W, strain clb2, active compounds read low 0.979 | S. cerevisiae deletion strains, locus YPR141C, strain kar3, active compounds read low 0.984 | S. cerevisiae deletion strains, locus YPR163C, strain tif3, active compounds read low 0.985 | S. cerevisiae deletion strains, locus YPR167C, strain met16, active compounds read low 0.986 | S. cerevisiae deletion strains, strain wtn01, active compounds read low 0.95 | S. cerevisiae strains, strain wild type, active compounds read low 0.999
